Results filed as inconclusive are left out. A number with no mark means an inactive call. Active and inactive are the calls of the source. Calls come from the whole dose curve; as a rule, active = well fitted curve in the direction sought with a large enough effect; inconclusive = small, poorly fitted or top-dose-only effect, or another doubt; inactive = no such curve, though single readings can be large; an effect the other way counts as inactive or inconclusive. Peptide text beside a SMILES is read from it.

The target of test [1] is ATP-dependent 6-phosphofructokinase (Trypanosoma brucei brucei) (UniProt O15648). The test is described as follows: qHTS Assay to Find Inhibitors of T. brucei phosphofructokinase: hit validation (AID 492961).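 Note: luminescence reports ADP formed as PFK phosphorylates fructose-6-phosphate with ATP; % is set by controls: 0 for no effect and ±100 for the full control effect.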 The method, boiled down: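 ADP-Glo luminescence read-out of ADP formed by 1.25 nM PFK from 0.1 mM ATP and 0.5 mM F6P (TEA pH 8.0, 45 min, RT). Compounds titrated; activity normalized to no-enzyme and full-enzyme controls.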
Sequence of ATP-dependent 6-phosphofructokinase (Trypanosoma brucei brucei) (O15648 whole entry, looked up): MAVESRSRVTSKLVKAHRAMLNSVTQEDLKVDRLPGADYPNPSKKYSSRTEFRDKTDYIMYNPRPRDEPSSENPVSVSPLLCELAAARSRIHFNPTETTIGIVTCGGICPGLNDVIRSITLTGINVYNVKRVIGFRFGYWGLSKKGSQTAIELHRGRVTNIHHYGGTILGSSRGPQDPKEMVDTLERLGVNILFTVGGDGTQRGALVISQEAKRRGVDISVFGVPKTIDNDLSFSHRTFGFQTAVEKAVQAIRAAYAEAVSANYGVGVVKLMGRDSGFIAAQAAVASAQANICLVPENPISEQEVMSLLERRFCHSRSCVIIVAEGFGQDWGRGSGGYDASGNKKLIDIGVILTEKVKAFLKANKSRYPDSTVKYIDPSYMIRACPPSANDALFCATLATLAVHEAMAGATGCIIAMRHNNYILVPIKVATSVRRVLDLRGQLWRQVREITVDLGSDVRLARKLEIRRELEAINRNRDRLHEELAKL
(Quantitative high-throughput screening tests each substance at several concentrations.)

In test [2] the target is Ubiquitin carboxyl-terminal hydrolase 1 (Homo sapiens) (UniProt O94782). The test is described as follows: Inhibitors of USP1/UAF1: Pilot qHTS (AID 504865).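 Note: rhodamine fluorescence freed from ubiquitin-rhodamine substrate followed over time; top concentration of the series differs between compounds; % is set by controls: 0 for no effect and ±100 for the full control effect; nearly all actives have a fitted effect of over 35% in size.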 The method in brief:
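USP1/UAF1 complex (1nM) preincubated with compound 15 min at room temperature, then Ub-Rho substrate (150nM final) added. Fluorescence read kinetically at 480/540 nm, 6 reads every 60 seconds. Buffer: 50mM HEPES pH 7.8, 0.5mM EDTA, 0.1 mg/ml BSA, 1mM TCEP, 0.01% Tween-20.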

For test [3], the target named is Luciferin 4-monooxygenase (Photinus pyralis) (UniProt P08659). Put plainly: Biochemical firefly luciferase enzyme assay for NPC (AID 624030).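 Note: purified P. pyralis luciferase at 10 nM with luciferin and ATP substrate; 0% = DMSO and -100% = full luciferase inhibition by PTC124 control; nearly all actives have a fitted effect of over 70% in size.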 The method, boiled down: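 Direct inhibition of firefly luciferase enzyme (10 nM final, 50 mM Tris Acetate) assessed by luminescence within 5 minutes. Percent activity scaled between DMSO and PTC124 positive control, with concentration-effect curves classified by fit quality and response.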
Sequence of Luciferin 4-monooxygenase (Photinus pyralis) (P08659 whole entry, looked up): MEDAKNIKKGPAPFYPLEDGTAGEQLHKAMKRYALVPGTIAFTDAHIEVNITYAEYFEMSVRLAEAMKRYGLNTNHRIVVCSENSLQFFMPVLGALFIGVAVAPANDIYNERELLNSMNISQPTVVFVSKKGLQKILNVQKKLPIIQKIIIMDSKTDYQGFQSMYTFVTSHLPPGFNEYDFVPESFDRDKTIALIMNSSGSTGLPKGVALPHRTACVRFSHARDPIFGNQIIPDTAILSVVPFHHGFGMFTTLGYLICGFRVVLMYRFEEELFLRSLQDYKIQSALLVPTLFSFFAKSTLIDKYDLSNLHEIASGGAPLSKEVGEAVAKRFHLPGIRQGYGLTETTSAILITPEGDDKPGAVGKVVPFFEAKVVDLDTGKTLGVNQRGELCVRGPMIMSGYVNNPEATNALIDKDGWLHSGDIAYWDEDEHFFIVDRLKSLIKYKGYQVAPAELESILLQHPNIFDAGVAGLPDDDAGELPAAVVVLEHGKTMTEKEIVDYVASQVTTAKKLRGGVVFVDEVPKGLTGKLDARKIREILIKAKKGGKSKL

The nature of test [4]: qHTS profiling for inhibitors of Plasmodium falciparum proliferation (AID 504749).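 For activity, negative = inhibition: 0% = DMSO vehicle and full inhibition = artemisinin control.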 For all read-outs here: nearly all actives have a fitted effect of over 60% in size. Note: potency is the fitted concentration of half-maximal effect. The settings on record: P. falciparum in erythrocytes, SYBR Green DNA, 72 h; for activity, negative = inhibition: at 28.7 µM (top of the series). The method in brief: (§1)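 Infected RBCs, 0.3% parasitemia/2.5% Hct final; cpd 72 h, 37 C, 5% CO2; lysis buffer with saponin/triton/SYBR Green I, o/n RT dark; FI 485/535; norm. to artemisinin (0.29 uM) and DMSO.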

The subject of another test is ATS189. Described as above. The settings on record: P. falciparum in erythrocytes, SYBR Green DNA, 72 h; series mostly up to 28.7 µM. The method, boiled down: as §1
Another test concerns C2A. The description is as above. As to conditions: P. falciparum in erythrocytes, SYBR Green DNA, 72 h; series mostly up to 28.7 µM. The method, boiled down: as §1
A further test has as its system CP191. The description is as above. The settings on record: P. falciparum in erythrocytes, SYBR Green DNA, 72 h; series mostly up to 28.7 µM. The method, boiled down: as §1
A further test has as its system CP192. The description is as above. The settings on record: P. falciparum in erythrocytes, SYBR Green DNA, 72 h; series mostly up to 28.7 µM. The method, boiled down:
as §1

The subject of another test is CP201. Described as above. The settings on record: P. falciparum in erythrocytes, SYBR Green DNA, 72 h; series mostly up to 28.7 µM. The method in brief:
as §1

The test system of a further test is CP215. The description is as above. As to conditions: P. falciparum in erythrocytes, SYBR Green DNA, 72 h; series mostly up to 28.7 µM. The method in brief:
as §1

The subject of the next test is CP237. The description is as above. As to conditions: P. falciparum in erythrocytes, SYBR Green DNA, 72 h; series mostly up to 28.7 µM. The method, boiled down:
as §1

Another test relates to CP238. The test is described as above. The settings on record: P. falciparum in erythrocytes, SYBR Green DNA, 72 h; series mostly up to 28.7 µM. The method, boiled down:
as §1

Another test has as its system CP268. Described as above. As to conditions: P. falciparum in erythrocytes, SYBR Green DNA, 72 h; series mostly up to 28.7 µM. The method, boiled down: as §1
Another test has as its system CP269. The test is described as above. As to conditions: P. falciparum in erythrocytes, SYBR Green DNA, 72 h; series mostly up to 28.7 µM. The method in brief:
as §1

In the next test the test system is CP286. The description is as above. As to conditions: P. falciparum in erythrocytes, SYBR Green DNA, 72 h; series mostly up to 28.7 µM. The method, boiled down: as §1
The test system of a further test is CP325. The test is described as above. As to conditions: P. falciparum in erythrocytes, SYBR Green DNA, 72 h; series mostly up to 28.7 µM. The method, boiled down: as §1
A further test deals with CP329. Described as above. The settings on record: P. falciparum in erythrocytes, SYBR Green DNA, 72 h; series mostly up to 28.7 µM. The method in brief: as §1
A further test deals with FAB9. The test is described as above. As to conditions: P. falciparum in erythrocytes, SYBR Green DNA, 72 h; series mostly up to 28.7 µM. The method in brief: as §1
The test system of the next test is JCK. The description is as above. As to conditions: P. falciparum in erythrocytes, SYBR Green DNA, 72 h; series mostly up to 28.7 µM. The method, boiled down:
as §1

A further test has as its system PC49. The test is described as above. As to conditions: P. falciparum in erythrocytes, SYBR Green DNA, 72 h; series mostly up to 28.7 µM. The method in brief:
as §1

Sequence of Ubiquitin carboxyl-terminal hydrolase 1 (Homo sapiens) (O94782 whole entry, looked up): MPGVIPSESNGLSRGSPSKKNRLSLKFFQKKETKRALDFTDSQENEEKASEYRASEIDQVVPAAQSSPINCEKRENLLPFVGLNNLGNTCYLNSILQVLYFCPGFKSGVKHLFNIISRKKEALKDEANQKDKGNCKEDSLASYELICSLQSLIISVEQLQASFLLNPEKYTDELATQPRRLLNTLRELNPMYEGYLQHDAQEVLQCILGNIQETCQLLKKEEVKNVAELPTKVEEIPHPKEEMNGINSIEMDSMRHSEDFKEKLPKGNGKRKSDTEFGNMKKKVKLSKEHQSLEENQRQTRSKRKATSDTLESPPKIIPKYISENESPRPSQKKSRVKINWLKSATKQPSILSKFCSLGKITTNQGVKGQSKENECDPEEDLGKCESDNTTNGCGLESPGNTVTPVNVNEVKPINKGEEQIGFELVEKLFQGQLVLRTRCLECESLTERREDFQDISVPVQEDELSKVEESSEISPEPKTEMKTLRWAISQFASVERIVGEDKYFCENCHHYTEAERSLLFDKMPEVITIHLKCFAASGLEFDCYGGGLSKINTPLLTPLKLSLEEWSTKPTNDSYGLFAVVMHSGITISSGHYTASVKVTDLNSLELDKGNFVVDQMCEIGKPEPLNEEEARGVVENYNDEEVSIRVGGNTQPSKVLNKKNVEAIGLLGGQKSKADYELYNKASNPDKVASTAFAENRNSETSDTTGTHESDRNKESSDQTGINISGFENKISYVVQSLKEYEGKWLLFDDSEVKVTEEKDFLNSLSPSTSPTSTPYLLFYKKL

Regarding `CCC1NC(=O)C(NC(=O)c2ncccc2O)C(C)OC(=O)C(c2ccccc2)NC(=O)C2CC(=O)CCN2C(=O)C(Cc2ccccc2)N(C)C(=O)C2CCCN2C1=O` (centres undefined), the outcome in test [1] was inactive.
Consider `CC(C)C(NC(=O)C(CC(=O)O)NC(=O)C(CCCCN)NC(=O)C(N)CCCN=C(N)N)C(=O)NC(Cc1ccc(O)cc1)C(=O)O` (centres undefined) (H-RKDVY-OH; configuration not given here), for which the result in test [1] was inactive.
Regarding `CC(CO)NC(=O)C1C=C2c3cccc4[nH]cc(c34)CC2N(C)C1` (centres undefined), the Potency entry (in test [2]; in test [3]; with ATS189; with C2A; in the test with CP191; with CP192) was “inactive” in each case. The Potency entry in the test on CP201, in the test on CP215, in the test on CP237, with CP238, in the test on CP268 and with CP269 was “inactive” throughout. The Potency result in the test with CP286, with CP325, in the test on CP329, in the test on FAB9, with JCK and with PC49 was “inactive” throughout. Further, the values for the activity, negative = inhibition in test [4] (parasite line A) and in [4] (parasite line B) were -10.6% and -8.5%, respectively.
For the compound `COC(C(=O)C(O)C(C)O)C1Cc2cc3cc(OC4CC(OC5CC(O)C(OC)C(C)O5)C(OC(C)=O)C(C)O4)c(C)c(O)c3c(O)c2C(=O)C1OC1CC(OC2CC(OC3CC(C)(O)C(OC(C)=O)C(C)O3)C(O)C(C)O2)C(O)C(C)O1` (centres undefined), the outcome in test [1] was inactive. Besides, the Potency entry in [3] is “inactive”. The Potency in test [4] (parasite line A) is 0.708 µM (active); in test [4] (parasite line B), 1.41 µM (active); in the test on ATS189, 1.41 µM (active); in the test on C2A, 1.78 µM (active); in the test on CP191, 1.78 µM (active); in the test on CP192, 4.26 µM (active). Moreover, the Potency in the test with CP201 was 15.1 µM (active); with CP215, 4.26 µM (active); in the test on CP237, 0.0891 µM (active); in the test on CP238 it was 1.26 µM (active); in the test on CP268, 1.9 µM (active); in the test on CP269 it was 1.9 µM (active). In addition, the Potency with CP286 is 0.1 µM (active); in the test with CP325 it was 3.38 µM (active); with CP329 it was 3.38 µM (active); with FAB9, 2 µM (active); in the test with JCK, 3.98 µM (active); in the test on PC49, 2.82 µM (active).
`C=C1CC2C(CC[C@]3(C)C(=O)CCC23)[C@]2(C)C=CC(=O)C=C12` (some centres undefined): the compound was called inactive in test [1]. Also, the Potency entry (in [3]; with ATS189; in the test on C2A; in the test with CP191; in the test with CP192; in the test with CP201) was “inactive” in each case. For the same compound, the Potency result with CP215, in the test with CP237, in the test on CP238, in the test on CP268, with CP269 and in the test with CP286 was “inactive” in each case. The Potency result with CP325, in the test on CP329, in the test on FAB9, in the test on JCK and in the test on PC49 was “inactive” each time. Further, in test [4] (parasite line B), the activity, negative = inhibition is 0.0393%.
For the compound `O=[N+]([O-])OC1CO[C@H]2C(O[N+](=O)[O-])COC12` (some centres undefined), the compound was classed as inactive in test [1]. Besides, the Potency result (in [3]; in the test with ATS189; in the test with C2A; in the test on CP191; in the test with CP192; with CP201) was “inactive” throughout. For the same compound, the Potency result with CP237, in the test on CP238, with CP268, in the test on CP269, with CP286 and in the test on CP325 was “inactive” in each case. In addition, the Potency result in the test on CP329, in the test with FAB9, with JCK and in the test on PC49 was “inactive” in each case. The activity, negative = inhibition in test [4] (parasite line A) is -2.15%; in test [4] (parasite line B) it was 1.56%.
`CC(=O)O[C@H]1C[C@H](O[C@H]2[C@@H](O)CC(O[C@H]3[C@@H](O)C[C@H](O[C@H]4CC[C@@]5(C)[C@H](CC[C@@H]6[C@@H]5CC[C@]5(C)[C@@H](C7=CC(=O)OC7)CC[C@]65O)C4)O[C@@H]3C)O[C@@H]2C)O[C@H](C)[C@H]1O[C@@H]1O[C@H](CO)[C@@H](O)[C@H](O)[C@H]1O` (some centres undefined): in [1], the compound was called inactive. In addition, the Potency result (in test [2]; in test [3]; with ATS189; with C2A; with CP192; in the test on CP201) was “inactive” each time. In addition, the Potency entry in the test on CP215, in the test with CP238, in the test on CP268, with CP269, in the test with CP286 and in the test on CP325 was “inactive” in each case. Further, the Potency entry in the test on CP329, with FAB9, with JCK and with PC49 was “inactive” each time. Further, the activity, negative = inhibition in test [4] (parasite line A) was 9.47%; in test [4] (parasite line B), 16.3%.

(Values after PubChem BioAssay (NCATS).)
